Shown are actives, neighbours in structure and some others; about 1.1% of the full set was active somewhere.
GALR2 antag – GALR2 (human) receptor antagonism; AID 828; O43603; 140,000 compounds, 0.39% hits; GALR2-expressing cells, antagonist mode; inhibition, % at 4 µM;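 further: cells stimulated with galanin 1-16 at roughly its EC80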
S1P2 ag – S1P2 (human) receptor agonism; O95136; S1P2-expressing cell line, agonist reporter read-out; activation, % at 4.5 µM; 97,000 compounds, 0.46% hits; in the data active means activation above about 16%
Target sequence (O95136 whole entry, looked up): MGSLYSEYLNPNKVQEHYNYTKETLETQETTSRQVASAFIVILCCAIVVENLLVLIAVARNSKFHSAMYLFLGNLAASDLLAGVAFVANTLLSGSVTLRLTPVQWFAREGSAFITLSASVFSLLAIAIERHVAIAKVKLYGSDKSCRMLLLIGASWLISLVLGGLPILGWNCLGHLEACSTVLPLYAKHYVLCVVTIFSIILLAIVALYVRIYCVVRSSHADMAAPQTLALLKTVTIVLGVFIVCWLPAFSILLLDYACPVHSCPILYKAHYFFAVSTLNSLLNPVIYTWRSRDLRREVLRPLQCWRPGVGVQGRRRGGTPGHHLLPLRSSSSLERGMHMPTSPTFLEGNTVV
GALR2 ag – activates the human galanin receptor 2; 140,000 compounds, 0.48% hits; GALR2-expressing cells, agonist activation read-out; O43603; activation, % (concentration not given with the values); AID 803; in the data active means activation above about 5%, passing the limit was not always enough
S1P2 antag – S1P2 (human) receptor antagonism | inhibition, % at 5 µM | O95136 | AID 736 | cell-based S1P2 antagonist assay, inhibition at 5 uM | 97,000 compounds, 0.21% hits; in the data active means inhibition above about 45%;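 further: CRE beta-lactamase reporter cells expressing human S1P2 stimulated with S1P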
GALR2 blk conf – GALR2 (human) antagonism confirmed | shares compounds with GALR2 antag | GALR2-expressing cells, antagonist mode, inhibition | inhibition, % at 4 µM | 480 compounds, 60% hits | AID 866;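 further: cells stimulated with galanin at about its EC80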
BLA inhib ctr – beta-lactamase inhibition, GALR2 counterscreen | shares compounds with GALR2 antag | CHO NFAT-BLA reporter, beta-lactamase FRET, thapsigargin-stimulated | inhibition, % at 4.2 µM | 480 compounds, 36% hits | AID 867;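 active means inhibition above the mean inhibition across tested compounds plus 3 SD, cut at about 27% in these data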
Of the large screens only hits and unclear results are named; the others gave an inactive call (follow-up assays come after a bar, where shown). Unless noted, no stated cut-off is given here; in the data, active means inhibition above about 27%; inactive means the rest.

CC1CN(S(=O)(=O)c2cccc(C(=O)OC/C(O)=C(\C#N)c3nc4ccccc4[nH]3)c2)CC(C)O1 (stereo not drawn)	none (no result: S1P2 ag, S1P2 antag)
Nc1c(C(=O)Nc2nccs2)sc2nc(-c3cccs3)cc(C(F)(F)F)c12	GALR2 antag 47 | GALR2 blk conf inactive | BLA inhib ctr inactive
CCCN1C(=O)/C(=C/c2ccc(C)o2)SC1=Nc1ccc(OC)cc1	none
COc1ccc(-c2cn3nc4c(nc3n2)CCCC4)cc1	GALR2 antag 31 | GALR2 blk conf inactive | BLA inhib ctr inactive
Cc1ccc2cc(/C=N/Nc3nc4ccccc4[nH]3)c(Cl)nc2c1	GALR2 antag 98 (no result: S1P2 ag, S1P2 antag) | GALR2 blk conf inactive | BLA inhib ctr inactive
CCOc1cc(-c2nc(-c3ccncc3)no2)cc(OCC)c1OCC	GALR2 antag 35 | GALR2 blk conf inactive | BLA inhib ctr inactive
O=C(CSc1nnc(-c2ccccc2NC(=O)c2ccccc2)o1)OC1CCCCC1	none
Cn1cnc([N+](=O)[O-])c1NC(C)(C)C	none
O=C(Nc1cccc(C(F)(F)F)c1)c1ccccc1NC(=O)C1CCCCC1	none (no result: S1P2 ag, S1P2 antag)
O=C(/C(=C/c1ccccc1)c1ccccc1)N1CCCCC1	none
CC1=CC2=NC(=O)/C(=C\c3cccn3CCOc3cc(C)ccc3C)C(=N)N2O1	none (no result: S1P2 ag, S1P2 antag)
O=C(Nc1ccc(S(=O)(=O)N2CCOCC2)cc1)c1ccc(CN2CCc3ccccc3C2)cc1	GALR2 antag 28, S1P2 antag 85 | GALR2 blk conf 46 | BLA inhib ctr inactive
COC(=O)CCC(=O)NC(=S)Nc1sc(C)c(C)c1C(N)=O	none (no result: S1P2 ag, S1P2 antag)
CN(C(=O)COc1ccccc1C(=O)NCCOc1ccccc1)c1ccccc1	GALR2 antag 29 (no result: S1P2 ag, S1P2 antag) | GALR2 blk conf 43 | BLA inhib ctr inactive
CCCCNC(=O)[C@H](CSCc1ccccc1)N1Cc2ccccc2C1=O	none (no result: S1P2 ag, S1P2 antag)
CCNC(=O)COc1ccc(C=O)cc1OC	GALR2 antag 66 (no result: S1P2 ag, S1P2 antag) | GALR2 blk conf inactive | BLA inhib ctr inactive
CCOC(=O)C(O)(CC(=O)Nc1cc(F)ccc1C)C(F)(F)F (stereo not drawn)	GALR2 antag 29 | GALR2 blk conf inactive | BLA inhib ctr inactive
Cc1cccc(NC(=O)c2ccccc2NC(=O)C2CCCCC2)c1C	GALR2 antag 42 | GALR2 blk conf inactive | BLA inhib ctr inactive
O=[N+]([O-])c1cc(-c2ncccn2)c([N+](=O)[O-])s1	GALR2 antag 45 (no result: S1P2 ag, S1P2 antag) | GALR2 blk conf 55 | BLA inhib ctr inactive
O=C1[C@@H]2Cc3c([nH]c4ccccc34)[C@@H](c3ccccc3)N2C(=O)[C@@H]2Cc3c([nH]c4ccccc34)[C@@H](c3ccccc3)N12	none (no result: S1P2 ag, S1P2 antag)
O=C(N1CCN(c2cccc(Cl)c2)CC1)C1(c2cccs2)CCOCC1	none (no result: S1P2 ag, S1P2 antag)
CCCC(=O)OCCn1c(Br)nc2c1c(=O)[nH]c(=O)n2C	GALR2 antag 30 | GALR2 blk conf inactive | BLA inhib ctr inactive
Cn1nc(-c2ccc(Cl)cc2)nc2c(=O)n(C)c(=O)nc1-2	GALR2 antag 94, S1P2 antag 99 | GALR2 blk conf 100 | BLA inhib ctr 95
S=C(c1ccc(-c2ccccc2Cl)o1)N1CCCCC1	none (no result: S1P2 ag, S1P2 antag)
CCc1ccc2c(c1)/C(=C/C(=O)c1cccs1)C(=O)N2	GALR2 antag 28 | GALR2 blk conf 35 | BLA inhib ctr inactive
COc1ccccc1NC(=O)c1[nH]c(C)c(C(C)=O)c1C	GALR2 antag 28 | GALR2 blk conf 33 | BLA inhib ctr inactive
CCOc1ccc(Br)cc1S(=O)(=O)Nc1ccc(C(=O)Nc2ccc(C)cc2)cc1	none (no result: S1P2 ag, S1P2 antag)
CCN(CC)c1ccc(/C=N/Nc2nc3ccccc3[nH]2)c(O)c1	GALR2 antag 43 | GALR2 blk conf 45 | BLA inhib ctr inactive
Cc1sc(NC(=S)NC(=O)CCc2ccccc2)c(C(N)=O)c1C	GALR2 antag 33 (no result: S1P2 ag, S1P2 antag) | GALR2 blk conf 28 | BLA inhib ctr 36
COc1ccc(S(=O)(=O)Nc2cc(Sc3ncn[nH]3)c(O)c3ccccc23)cc1	GALR2 antag 49 | GALR2 blk conf inactive | BLA inhib ctr inactive
Cc1ccc(-c2cc(-c3ccc(C)o3)nc(N)c2C#N)cc1	none
CCc1cccc(NC(=O)Cc2ccc(OC)c(OC)c2)c1	none (no result: S1P2 ag, S1P2 antag)
Cc1cccc(NC(=S)N/N=C/c2c[nH]c3ccccc23)c1	none (no result: S1P2 ag, S1P2 antag)
O=C(NCCN1CCOCC1)c1csc2c1CCCC2	none
Cc1ccc(NC(C#N)c2ccccc2OCc2ccccc2)cc1 (stereo not drawn)	none
